Test results reported in the supplement of paper PMC11732987, “Enantioselective OTUD7B fragment discovery through chemoproteomics screening and high-throughput optimisation” (Communications Chemistry, 2025).

Experiments:
Experiment in all cases: log2 ratio of Biotin-Ahx-Ub-VS probe labelling (fragment/DMSO); higher = less target engagement (more negative = stronger competition), active = hit call of the paper (q ≤ 0.05, log2 ratio ≤ -1)
Conditions in all cases: compound concentration: 200 uM; treatment time: 3 h
USP19 = target: T1, USP19 (UniProt O94966)
T1 sequence (whole entry): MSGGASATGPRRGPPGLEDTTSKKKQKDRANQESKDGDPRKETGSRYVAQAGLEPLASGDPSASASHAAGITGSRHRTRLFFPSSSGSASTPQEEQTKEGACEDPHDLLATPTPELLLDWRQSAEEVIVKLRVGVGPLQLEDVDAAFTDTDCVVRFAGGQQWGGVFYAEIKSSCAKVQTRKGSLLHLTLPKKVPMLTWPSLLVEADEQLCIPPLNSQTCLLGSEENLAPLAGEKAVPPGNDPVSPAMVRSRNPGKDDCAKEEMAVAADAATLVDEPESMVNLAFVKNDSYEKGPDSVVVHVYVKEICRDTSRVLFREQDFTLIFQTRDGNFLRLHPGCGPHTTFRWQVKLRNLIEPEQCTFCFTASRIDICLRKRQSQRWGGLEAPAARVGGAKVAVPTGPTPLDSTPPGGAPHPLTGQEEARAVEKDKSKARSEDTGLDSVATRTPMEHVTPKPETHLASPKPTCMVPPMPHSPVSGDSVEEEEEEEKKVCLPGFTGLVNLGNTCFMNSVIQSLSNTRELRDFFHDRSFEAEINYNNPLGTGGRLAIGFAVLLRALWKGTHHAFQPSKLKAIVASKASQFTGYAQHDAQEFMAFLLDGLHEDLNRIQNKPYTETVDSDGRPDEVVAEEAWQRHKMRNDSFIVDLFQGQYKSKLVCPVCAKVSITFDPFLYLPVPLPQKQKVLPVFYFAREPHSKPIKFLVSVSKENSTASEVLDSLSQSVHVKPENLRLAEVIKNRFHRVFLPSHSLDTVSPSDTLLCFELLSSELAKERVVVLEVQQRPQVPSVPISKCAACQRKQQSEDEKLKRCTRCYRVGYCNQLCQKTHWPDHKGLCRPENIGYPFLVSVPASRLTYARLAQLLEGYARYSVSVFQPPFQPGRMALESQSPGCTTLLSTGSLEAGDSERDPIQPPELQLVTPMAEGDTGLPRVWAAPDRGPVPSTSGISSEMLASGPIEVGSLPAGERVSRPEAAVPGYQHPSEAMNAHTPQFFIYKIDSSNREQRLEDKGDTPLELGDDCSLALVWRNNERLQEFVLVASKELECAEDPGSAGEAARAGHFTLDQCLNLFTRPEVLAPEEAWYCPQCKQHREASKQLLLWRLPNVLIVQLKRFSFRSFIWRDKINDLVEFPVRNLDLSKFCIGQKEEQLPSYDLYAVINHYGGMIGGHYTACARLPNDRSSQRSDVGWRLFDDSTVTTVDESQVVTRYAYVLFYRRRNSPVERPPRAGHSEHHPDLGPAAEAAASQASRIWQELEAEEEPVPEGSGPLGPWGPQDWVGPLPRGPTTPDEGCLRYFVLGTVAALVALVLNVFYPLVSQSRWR
How it was run: (§1)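 HEK293T lysate, 495 µg per sample in Tris/CHAPS/IGEPAL buffer with protease inhibitors, was treated in triplicate with fragment at 200 µM or vehicle for 3 h and then with Biotin-Ahx-Ub-VS at 0.5 µM final for 1 h. Labelled DUBs were NeutrAvidin-enriched, digested with LysC and trypsin, and run by diaPASEF LC-MS/MS. Spectronaut label-free quantities were global-median-normalised, and values are average log2 fragment/vehicle ratios by unpaired t-test on proteins with ≥2 unique peptides.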

USP22 = target: T2, USP22 (UniProt Q9UPT9)
T2 sequence (whole entry): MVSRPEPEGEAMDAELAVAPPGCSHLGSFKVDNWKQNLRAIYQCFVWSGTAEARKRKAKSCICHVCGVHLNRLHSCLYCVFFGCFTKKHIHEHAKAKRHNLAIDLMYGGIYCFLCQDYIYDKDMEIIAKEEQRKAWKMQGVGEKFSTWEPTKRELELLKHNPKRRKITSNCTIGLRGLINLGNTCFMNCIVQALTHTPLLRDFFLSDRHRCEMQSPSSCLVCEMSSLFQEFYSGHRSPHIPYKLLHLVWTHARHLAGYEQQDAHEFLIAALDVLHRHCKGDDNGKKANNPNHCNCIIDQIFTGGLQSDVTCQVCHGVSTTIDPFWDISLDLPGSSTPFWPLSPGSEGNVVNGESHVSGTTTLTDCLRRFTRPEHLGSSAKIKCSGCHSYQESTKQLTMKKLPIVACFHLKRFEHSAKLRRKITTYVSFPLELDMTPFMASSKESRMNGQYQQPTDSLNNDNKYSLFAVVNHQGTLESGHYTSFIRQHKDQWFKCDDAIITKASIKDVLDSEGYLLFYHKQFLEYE
How it was run: as §1

USP24 = USP24 (UniProt Q9UPU5)
USP24, sequence (Q9UPU5 whole entry): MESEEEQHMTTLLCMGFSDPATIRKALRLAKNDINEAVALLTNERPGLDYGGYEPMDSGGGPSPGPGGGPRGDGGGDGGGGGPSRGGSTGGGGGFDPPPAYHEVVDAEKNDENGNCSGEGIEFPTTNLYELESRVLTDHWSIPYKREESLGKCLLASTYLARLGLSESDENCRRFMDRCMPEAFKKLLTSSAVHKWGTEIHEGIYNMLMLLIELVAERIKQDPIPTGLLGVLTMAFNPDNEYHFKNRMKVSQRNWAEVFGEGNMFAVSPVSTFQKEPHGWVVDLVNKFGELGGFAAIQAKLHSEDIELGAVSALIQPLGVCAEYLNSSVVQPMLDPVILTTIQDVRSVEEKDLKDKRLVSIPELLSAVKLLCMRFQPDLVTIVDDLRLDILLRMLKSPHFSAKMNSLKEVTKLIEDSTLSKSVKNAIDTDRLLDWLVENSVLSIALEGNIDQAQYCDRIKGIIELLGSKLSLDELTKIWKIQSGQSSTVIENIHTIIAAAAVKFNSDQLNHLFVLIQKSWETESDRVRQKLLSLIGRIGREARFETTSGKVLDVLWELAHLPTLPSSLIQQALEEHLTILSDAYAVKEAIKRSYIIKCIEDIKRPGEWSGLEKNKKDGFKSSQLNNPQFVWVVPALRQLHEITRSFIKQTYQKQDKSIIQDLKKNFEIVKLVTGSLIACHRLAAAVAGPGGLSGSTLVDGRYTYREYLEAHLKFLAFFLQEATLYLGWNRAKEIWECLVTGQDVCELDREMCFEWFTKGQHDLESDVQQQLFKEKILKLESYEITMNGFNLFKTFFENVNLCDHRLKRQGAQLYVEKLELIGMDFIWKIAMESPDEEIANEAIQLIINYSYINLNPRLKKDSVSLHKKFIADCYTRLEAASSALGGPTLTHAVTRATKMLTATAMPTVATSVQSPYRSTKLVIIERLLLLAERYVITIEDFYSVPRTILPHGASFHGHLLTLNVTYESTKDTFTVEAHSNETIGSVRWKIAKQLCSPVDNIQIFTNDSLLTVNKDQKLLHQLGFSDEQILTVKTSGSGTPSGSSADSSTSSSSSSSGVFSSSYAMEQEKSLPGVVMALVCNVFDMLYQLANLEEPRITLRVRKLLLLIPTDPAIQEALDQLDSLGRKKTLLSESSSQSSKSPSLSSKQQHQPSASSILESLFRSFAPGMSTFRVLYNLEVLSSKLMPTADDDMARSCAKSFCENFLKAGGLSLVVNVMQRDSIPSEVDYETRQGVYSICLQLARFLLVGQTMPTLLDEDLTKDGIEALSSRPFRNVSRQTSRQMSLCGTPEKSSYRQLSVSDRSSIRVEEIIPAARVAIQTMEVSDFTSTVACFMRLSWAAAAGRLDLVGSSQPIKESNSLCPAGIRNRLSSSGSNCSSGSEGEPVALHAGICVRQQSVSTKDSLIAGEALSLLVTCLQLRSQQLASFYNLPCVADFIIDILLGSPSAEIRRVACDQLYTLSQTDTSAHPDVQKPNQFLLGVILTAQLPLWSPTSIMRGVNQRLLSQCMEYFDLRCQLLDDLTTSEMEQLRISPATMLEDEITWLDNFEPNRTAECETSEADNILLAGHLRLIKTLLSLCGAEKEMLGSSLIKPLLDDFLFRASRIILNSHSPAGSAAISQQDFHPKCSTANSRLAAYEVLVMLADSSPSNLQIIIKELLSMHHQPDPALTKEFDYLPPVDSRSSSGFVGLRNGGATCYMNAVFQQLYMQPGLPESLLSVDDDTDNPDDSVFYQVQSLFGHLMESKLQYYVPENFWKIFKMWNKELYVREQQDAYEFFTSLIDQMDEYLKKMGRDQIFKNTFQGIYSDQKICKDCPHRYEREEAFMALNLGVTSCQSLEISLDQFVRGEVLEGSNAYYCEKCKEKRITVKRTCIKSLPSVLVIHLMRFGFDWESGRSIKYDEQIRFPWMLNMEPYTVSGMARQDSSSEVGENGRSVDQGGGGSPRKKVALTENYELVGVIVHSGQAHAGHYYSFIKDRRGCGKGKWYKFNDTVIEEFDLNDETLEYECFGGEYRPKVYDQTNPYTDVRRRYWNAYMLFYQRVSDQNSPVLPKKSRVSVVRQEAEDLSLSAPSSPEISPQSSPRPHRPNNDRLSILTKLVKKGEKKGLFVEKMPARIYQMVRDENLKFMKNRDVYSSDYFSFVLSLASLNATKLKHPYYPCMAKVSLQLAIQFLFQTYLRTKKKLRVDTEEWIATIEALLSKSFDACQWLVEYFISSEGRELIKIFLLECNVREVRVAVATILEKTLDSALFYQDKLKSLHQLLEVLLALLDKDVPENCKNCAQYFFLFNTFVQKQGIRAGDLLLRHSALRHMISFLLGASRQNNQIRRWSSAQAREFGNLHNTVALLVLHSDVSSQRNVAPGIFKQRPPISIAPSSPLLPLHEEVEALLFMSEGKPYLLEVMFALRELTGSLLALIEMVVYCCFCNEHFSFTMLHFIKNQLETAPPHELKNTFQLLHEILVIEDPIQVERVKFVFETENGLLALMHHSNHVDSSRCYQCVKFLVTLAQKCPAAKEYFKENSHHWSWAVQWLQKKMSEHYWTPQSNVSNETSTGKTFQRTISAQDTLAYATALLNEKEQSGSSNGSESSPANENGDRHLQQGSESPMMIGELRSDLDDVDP
How it was run: as §1

USP25 = target: T3, USP25 (UniProt Q9UHP3)
T3 sequence (whole entry): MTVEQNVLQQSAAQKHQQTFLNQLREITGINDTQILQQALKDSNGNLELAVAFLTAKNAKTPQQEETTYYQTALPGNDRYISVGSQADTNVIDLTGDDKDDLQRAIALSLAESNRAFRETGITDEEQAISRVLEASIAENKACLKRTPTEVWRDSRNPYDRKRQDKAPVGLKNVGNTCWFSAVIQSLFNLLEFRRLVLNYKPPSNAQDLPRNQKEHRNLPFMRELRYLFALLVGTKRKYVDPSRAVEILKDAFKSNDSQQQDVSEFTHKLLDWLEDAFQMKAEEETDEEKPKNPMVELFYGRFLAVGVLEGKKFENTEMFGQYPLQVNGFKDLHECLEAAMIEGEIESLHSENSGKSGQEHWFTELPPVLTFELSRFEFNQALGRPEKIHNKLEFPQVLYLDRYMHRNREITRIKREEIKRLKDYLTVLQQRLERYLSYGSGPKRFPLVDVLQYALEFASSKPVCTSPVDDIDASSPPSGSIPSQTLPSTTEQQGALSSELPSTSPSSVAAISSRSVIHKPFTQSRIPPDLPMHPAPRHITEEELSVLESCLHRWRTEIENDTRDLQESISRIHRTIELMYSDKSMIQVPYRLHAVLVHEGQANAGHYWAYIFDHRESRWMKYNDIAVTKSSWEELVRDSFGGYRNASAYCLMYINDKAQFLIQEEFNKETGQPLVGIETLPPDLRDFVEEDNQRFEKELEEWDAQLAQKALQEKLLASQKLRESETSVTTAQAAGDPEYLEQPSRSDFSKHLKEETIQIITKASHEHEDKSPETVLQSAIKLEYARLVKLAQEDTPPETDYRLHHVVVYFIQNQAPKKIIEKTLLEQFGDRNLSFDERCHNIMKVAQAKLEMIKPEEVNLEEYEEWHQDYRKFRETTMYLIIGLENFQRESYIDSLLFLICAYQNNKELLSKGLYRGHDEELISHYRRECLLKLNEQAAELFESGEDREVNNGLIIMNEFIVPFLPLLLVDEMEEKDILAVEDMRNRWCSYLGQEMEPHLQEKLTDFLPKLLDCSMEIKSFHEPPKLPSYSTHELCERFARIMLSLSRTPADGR
How it was run: as §1

USP28 = target: T4, USP28 (UniProt Q96RU2)
T4 sequence (whole entry): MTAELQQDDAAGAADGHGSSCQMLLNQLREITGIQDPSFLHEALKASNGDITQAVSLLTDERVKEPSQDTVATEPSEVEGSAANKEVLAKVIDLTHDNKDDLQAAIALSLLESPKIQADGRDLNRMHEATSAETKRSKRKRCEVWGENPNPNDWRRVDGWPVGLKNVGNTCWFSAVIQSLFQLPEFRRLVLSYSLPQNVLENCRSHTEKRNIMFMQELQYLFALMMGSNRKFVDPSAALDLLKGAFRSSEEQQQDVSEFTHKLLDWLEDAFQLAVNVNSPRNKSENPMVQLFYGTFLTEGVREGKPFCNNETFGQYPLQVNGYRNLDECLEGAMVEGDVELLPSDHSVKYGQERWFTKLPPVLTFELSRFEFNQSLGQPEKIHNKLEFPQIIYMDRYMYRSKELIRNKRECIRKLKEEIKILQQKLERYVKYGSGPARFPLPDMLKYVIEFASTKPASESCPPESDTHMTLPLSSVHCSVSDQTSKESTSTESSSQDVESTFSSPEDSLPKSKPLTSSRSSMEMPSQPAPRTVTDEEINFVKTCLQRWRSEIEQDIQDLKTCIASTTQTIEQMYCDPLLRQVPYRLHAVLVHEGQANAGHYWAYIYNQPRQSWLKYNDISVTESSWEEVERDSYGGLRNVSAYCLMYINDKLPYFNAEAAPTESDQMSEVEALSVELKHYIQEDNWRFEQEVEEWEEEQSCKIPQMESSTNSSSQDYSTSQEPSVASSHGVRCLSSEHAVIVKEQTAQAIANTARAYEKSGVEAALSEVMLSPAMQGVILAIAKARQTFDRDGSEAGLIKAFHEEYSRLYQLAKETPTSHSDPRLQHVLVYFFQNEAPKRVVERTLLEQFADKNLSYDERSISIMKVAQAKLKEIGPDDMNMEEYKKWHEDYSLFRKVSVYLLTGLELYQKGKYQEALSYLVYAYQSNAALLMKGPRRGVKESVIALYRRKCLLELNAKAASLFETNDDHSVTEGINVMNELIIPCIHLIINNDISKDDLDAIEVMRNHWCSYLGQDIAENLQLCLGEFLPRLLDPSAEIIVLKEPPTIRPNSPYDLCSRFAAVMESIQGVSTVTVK
How it was run: as §1

Measured: log2 ratio of Biotin-Ahx-Ub-VS probe labelling

Cc1ccc2nnc(CNC(=O)CCl)n2c1
inactive: USP19 -0.0329 | USP22 -0.259 | USP24 0.0887 | USP25 0.182 | USP28 -0.241
